Drawing on PubChem BioAssay AID1499 (Sanford-Burnham Center for Chemical Genomics, 2009), this text covers activation for 58 compounds.

The structures appear in SMILES notation. Screen size: about 93,000 compounds; about 65 (0.07%) were called active. What follows is part of a selection rich in actives, with near analogues and random picks from the rest. Values without a mark were called inactive.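 The calls were made as follows: active = 10 µM primary screen giving 50% or more activity, confirmed by 40% or more on retest at that dose; inactive = the rest.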

The target in this experiment is Integrin beta-2 (Homo sapiens) + Integrin alpha-M (Homo sapiens) (UniProt P05107+P11215). The experiment can be described thus: agonists of integrin CD11b/CD18-fibrinogen binding – K562 cells, luminescence, primary screen (AID 1499). To be noted: K562 CD11b/CD18 adhesion to fibrinogen, ATPlite luminescence; at 10 µM; active compounds read high. On the technique in general: Cellular ATP, detected with luciferase, serves as a proxy for viable cell number.
Chain of Integrin beta-2 (Homo sapiens) + Integrin alpha-M (Homo sapiens) (P05107 whole entry, looked up, other chains not shown): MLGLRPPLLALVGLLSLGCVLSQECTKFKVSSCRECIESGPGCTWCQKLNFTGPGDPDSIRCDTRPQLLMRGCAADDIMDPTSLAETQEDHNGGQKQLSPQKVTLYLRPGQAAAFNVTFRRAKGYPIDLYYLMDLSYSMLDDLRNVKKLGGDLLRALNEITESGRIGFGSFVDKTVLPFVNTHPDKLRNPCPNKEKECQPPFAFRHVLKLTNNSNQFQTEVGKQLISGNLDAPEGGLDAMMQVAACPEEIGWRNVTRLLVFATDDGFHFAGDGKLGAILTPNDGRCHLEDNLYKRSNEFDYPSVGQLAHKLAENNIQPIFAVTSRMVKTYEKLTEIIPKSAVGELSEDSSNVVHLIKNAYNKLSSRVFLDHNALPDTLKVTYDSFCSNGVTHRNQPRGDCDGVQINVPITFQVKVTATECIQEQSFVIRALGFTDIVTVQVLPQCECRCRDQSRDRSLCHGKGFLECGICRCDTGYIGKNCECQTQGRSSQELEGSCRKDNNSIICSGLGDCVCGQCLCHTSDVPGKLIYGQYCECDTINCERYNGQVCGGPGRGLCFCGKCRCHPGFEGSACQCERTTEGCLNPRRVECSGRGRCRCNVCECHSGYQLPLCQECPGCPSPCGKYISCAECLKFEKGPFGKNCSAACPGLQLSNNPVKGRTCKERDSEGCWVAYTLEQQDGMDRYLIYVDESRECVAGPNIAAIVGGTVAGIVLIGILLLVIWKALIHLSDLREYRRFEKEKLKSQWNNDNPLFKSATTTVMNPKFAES
With `CCCC/C(C)=N/NC(=O)NC1CCCCC1`, the activation was -0.9%. The figure for `O=C(Nc1nnc(C2COc3ccccc3O2)o1)c1ccc(F)cc1` (stereo not drawn) is 3%; for `Cc1cc(C)cc(C(=O)N2CCN=C2SCc2ccc([N+](=O)[O-])cc2)c1` it is 0.8%; for `COc1ccc2c(CN3CCN(S(=O)(=O)c4cccs4)CC3)cc(=O)oc2c1` it is 1.6%. Turning to `Cc1cc(C)c(NC(=S)N2CCCC2C(=O)O)c(C)c1` (stereo not drawn), the activation is -3.4%. Then `CC(C)C(=O)Nc1ccc2c3c(cccc13)CC2`, with -4.8%; and `Cc1c(C(=O)Nc2cccc(-c3nnc4n3CCCCC4)c2)oc2ccccc12`, with 0.4%. On to `COc1cc(Cl)c(C)cc1NC(=O)[C@@H]1CCCN1C(=O)c1cccs1`, for which the activation was -2.3%.

`Cc1ccccc1NC(=O)CSC1=NCCN1`: the activation is 3.2%. The figure for `CN(Cc1cccs1)C(=O)Cc1c[nH]c2ccccc12` is -1.9%; for `COc1cc(Cl)c(C)cc1NC(=O)COC(=O)c1cc(SC)ccc1Cl` it is 0.1%.

In the case of `COc1ccc(CCNC(=O)CSc2nc(-c3ccc(OC)c(OC)c3)ccc2C#N)cc1`, the activation is 8.9%. Take `Cc1nnc(SCC(=O)N2CCOCC2)[nH]c1=O`: the activation was -6.4%.

Regarding `O=C(CCCCCNC(=O)c1ccccc1)N/N=C/c1ccccc1`, the activation was -6.5%. On to `COc1cccc(N(C(=O)C2COc3ccccc3O2)C(C(=O)NC2CCCCC2)c2ccc(O)cc2)c1` (stereo not drawn), for which the activation was -0.8%. Then `Cc1ccc(-c2csc(NC(=O)c3cccs3)n2)cc1`, with 3.8%; and `CCc1c(C)sc(NC(=O)/C=C/c2ccc3c(c2)OCO3)c1C(=O)OC`, with 9.1%; and `CC1(C)Cc2nc3sc4c(SCC(=O)NC(c5ccccc5)c5ccccc5)ncnc4c3cc2CO1`, with 93.6% (active).

On to `COc1ccc(Cl)cc1NC(=O)[C@@H]1CCCN1C(=O)c1cccs1`, for which the activation is 2.8%. Then `CC(C)Nc1nnc(SCC(=O)/C=C2\N(C)c3ccccc3C2(C)C)s1`, with 0%. The figure for `C/C(=N/NC(=O)C1COc2ccccc2O1)c1ccco1` (stereo not drawn) is 1.2%. The figure for `COc1ccc(Br)cc1CN(C)CC(=O)Nc1cc([N+](=O)[O-])ccc1OC` is -0.1%; for `Cc1ccc(O)c(CCc2ccccc2)n1` it is -3.8%.

On to `Cc1ccc(-c2nnc(-c3ccc(NC(=O)c4cccs4)cc3)o2)cc1`, for which the activation was 161% (active). Regarding `C=CCSc1nc2ccccc2[nH]1`, the activation is 6.8%.

Consider `CC(C)CNC(=O)COC(=O)c1ccccc1OCC(=O)Nc1ccc(Br)cc1`, for which the activation is 1%. Regarding `Cc1cc(C)c[n+](-c2nc3ccccc3nc2[N-]S(=O)(=O)c2cccs2)c1`, the activation is 2.1%. The figure for `O=C(N/N=C/c1cccc([N+](=O)[O-])c1)C1CC(=O)N(c2ccc(Br)cc2)C1` (stereo not drawn) is -1.9%; for `CCN(CC)c1ccc([N+](=O)[O-])cc1C(=O)O` it is -7%; for `CC(=O)c1ccc(NC(=O)Nc2ccc([N+](=O)[O-])cc2C)cc1` it is -2.3%. Then `COC(=O)Cc1ccc(NC(=S)NCc2ccccc2)cc1`, with 1.6%; and `C=CCSc1nc(Cc2ccc(Cl)cc2)nc2ccccc12`, with 69.1% (active); and `CCN(CC)S(=O)(=O)c1ccc(C)c(NC(=O)COc2ccc(Br)cc2Cl)c1`, with -2.8%.

Consider `Cc1cccc(NC(=O)Cn2c(=O)n(Cc3ccccc3)c(=O)c3c(C)c(C)sc32)c1`, for which the activation was 6.7%.

In the case of `COc1ccc(NC(=O)c2ccc(C#CC(C)(C)O)cc2)cc1`, the activation was 2.8%. Consider `CCCN1CNC(=S)N(CCc2ccccc2)C1`, for which the activation is 5.1%. Regarding `COc1ccc(-c2csc(NC(=O)CCCc3cccs3)n2)cc1`, the activation is -1.8%. Then `CCOCCCNC(=O)C(=O)NCCCOCC`, with -2.3%. On to `O=C(Cc1c[nH]c2ccccc12)N/N=C/c1cccc(F)c1`, for which the activation was 1%. On to `COc1ccc(CN2C(=O)CC(Cc3ccc(C)cc3)C2=O)cc1OC` (stereo not drawn), for which the activation is -1.2%. The figure for `Cc1ccc(S(=O)(=O)Nc2nc(C)cc(N/N=C/c3ccc(O)cc3)n2)cc1` is 13.5%. For `Cc1cc(Br)ccc1SCC(=O)OCC(=O)NCc1ccc2c(c1)OCO2`, the activation is 4.5%. Then `COc1cc(OC)c(C(=O)Nc2ccccc2-c2ccccc2)cc1OC`, with 6.2%; and `CCC1CCCCN1C(=S)Nc1ccc(SC(F)F)cc1` (stereo not drawn), with 1.7%. Then `CC(C)[C@H](NC(=O)c1ccc(F)cc1)C(=O)OCC(=O)NC(=O)c1cccn1C`, with 25.8%; and `CCCCNC(=O)CSc1nc2ccc(NC(=O)CSc3nnc(N)s3)cc2s1`, with -3.6%.

Turning to `Cc1ccc(NC(=O)C(=O)NCc2ccc(/C=N/NC(=O)c3c(C)nc4cc(C)ccn34)o2)cc1`, the activation is 100%.

In the case of `COc1ccc(/C=C2/C(=O)OCc3cc(OC)c(OC)cc32)c(OC)c1`, the activation is 4%.

In the case of `Cc1ccc(/C=N/NC(=O)CNC(=O)COc2ccccc2)o1`, the activation is 6.3%. `Cc1ccc(C)c(NC(=S)NCC(c2cccnc2)N2CCOCC2)c1` (stereo not drawn): the activation was 5%. The figure for `COC(=O)c1ccc(OCC(O)CN(CCO)CC(O)Cn2ccc3ccccc32)cc1` (stereo not drawn) is 8.9%; for `CCOc1ccc(CCNC(=O)CSc2cc(=O)n(C)c3ccc(Cl)cc23)cc1OCC` it is 0.6%; for `Cc1ccc(NC(=S)N2CCN(c3ncccn3)CC2)cc1C` it is -7.7%.

As to `COc1cc(/C=N/NC(=O)CCc2n[nH]c(=O)[nH]c2=O)ccc1O`, the activation was 15.1%.

As for `N#CC1(NC(=O)COc2ccc3oc4ccccc4c3c2)CCCCC1`, the activation is 10.2%. Regarding `Fc1ccccc1CNC(=S)Nc1ccc(Cl)cc1`, the activation was -7.2%. `Cc1c(Cl)cnc(NC(=O)COC(=O)c2ccc(S(=O)(=O)NCc3ccco3)cc2)c1Cl`: the activation was 12.8%.

For `CC(C)(C)c1ccc(C(=O)NCc2nnc(SCC(=O)N3CCCc4ccccc43)n2-c2ccccc2)cc1`, the activation is -4.7%.
